# Measured values from the supplement of paper PMC9950053.
# Structures can show the parent of a compound that is named as a salt.
# Columns and labels:
# Conditions in all cases: 10 µM; exposure time: 3 h pre-incubation + 3 h imaging
# [1] = test system: Danio rerio larvae (5 dpf); experiment: combined upward orientation toward moving lines (periods 7-14) minus DMSO control (percentage points); higher = more orientation with moving lines than DMSO larvae
# In short: (§1)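 Wild-type 5 dpf zebrafish larvae were exposed to compounds at 10 µM final for 3 h before and 3 h during imaging at 28.5 °C. Larvae were imaged every 6 s and tracked by Z-LaP Tracker. Detections below 0.5 probability and larvae moving under 1% of the time were excluded. Each behavioural measure is the group mean (n = 48) minus the DMSO control mean (n = 844), in percentage points.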
# [2] = test system: Danio rerio larvae (5 dpf); experiment: combined optomotor response (time in upper well half, down vs up moving lines, periods 7-14) minus DMSO control (percentage points); higher = stronger optomotor response than DMSO larvae
# [3] = test system: Danio rerio larvae (5 dpf); experiment: startle (activity period 16 minus period 15, 20-s interval sound) minus DMSO control (percentage points); higher = stronger startle response than DMSO larvae
# In short: as §1
# [4] = test system: Danio rerio larvae (5 dpf); experiment: excitability (activity period 17 minus period 16, 1-s interval sound) minus DMSO control (percentage points); higher = more acoustic excitability than DMSO larvae
# In short: as §1
# [5] = test system: Danio rerio larvae (5 dpf); experiment: 1-h baseline activity (% time moving, periods 1-6) minus DMSO control (percentage points); higher = more locomotor activity than DMSO larvae
# In short: as §1
smiles,measurement,setting,value
CN(C)CCC[C@@]1(c2ccc(F)cc2)OCc2cc(C#N)ccc21 [Escitalopram oxalate],combined upward orientation toward moving lines,[1],-1.11
same,combined optomotor response,[2],-0.7
CC1CNc2c(cccc2S(=O)(=O)N[C@@H](CCCNC(=N)N)C(=O)N2CC[C@@H](C)C[C@@H]2C(=O)O)C1 (stereo not given in full) [Argatroban],combined upward orientation toward moving lines,[1],0.479
same,combined optomotor response,[2],3.86
Cc1cccc(CN2CCN(C(c3ccccc3)c3ccc(Cl)cc3)CC2)c1 (stereo not given) [Meclizine dihydrochloride],combined upward orientation toward moving lines,[1],-2.56
same,combined optomotor response,[2],-13.9
CC(C)C(=O)Nc1ccc([N+](=O)[O-])c(C(F)(F)F)c1 [Flutamide],startle,[3],-5.6
same,combined optomotor response,[2],-12.4
CCOC(=O)N1CCC(=C2c3ccc(Cl)cc3CCc3cccnc32)CC1 [Loratidine],excitability,[4],-3.25
CCC(=O)O[C@]1(C(=O)SCF)[C@H](C)C[C@H]2[C@@H]3C[C@H](F)C4=CC(=O)C=C[C@]4(C)[C@@]3(F)[C@@H](O)C[C@@]21C [Fluticasone propionate],1-h baseline activity,[5],6.52
same,combined optomotor response,[2],2.4
CCCCc1nc(Cl)c(CO)n1Cc1ccc(-c2ccccc2-c2nnn[nH]2)cc1 [Losartan potassium],excitability,[4],6.79
same,combined optomotor response,[2],-0.522
CC(CCc1ccc(O)cc1)NCCc1ccc(O)c(O)c1 (stereo not given) [Dobutamine hydrochloride],excitability,[4],9.03
same,combined optomotor response,[2],1.08
CCOc1nc2cccc(C(=O)O)c2n1Cc1ccc(-c2ccccc2-c2noc(=O)[nH]2)cc1 [Azilsartan],excitability,[4],4.01
same,combined optomotor response,[2],0.518
Cc1ccc(NC(=O)c2ccc(CN3CCN(C)CC3)cc2)cc1Nc1nccc(-c2cccnc2)n1 [Imatinib mesylate],1-h baseline activity,[5],-13.5
COc1c(C)c2c(c(O)c1C/C=C(\C)CCC(=O)O)C(=O)OC2 [Mycophenolic acid],excitability,[4],1.48
same,combined optomotor response,[2],7.6
